Results reported in PubChem BioAssay (Tox21).
Values without a mark were called inactive. Records with an inconclusive call do not appear. Where a call stands in place of a potency, no number is given. The source made the active and inactive calls. Unless noted, calls come from the whole dose curve; as a rule, active = well fitted curve in the direction sought with a large enough effect in the repeat runs; inconclusive = weak or mixed curves; inactive = no such curve, though single readings can be large; an effect the other way counts as inactive or inconclusive.

Legend:
[1] = qHTS assay to test for compound auto fluorescence at 535 nm (green) in HEK293 cells (AID 720680)
[2] = qHTS assay to test for compound auto fluorescence at 460 nm (blue) in HEK293 cell free culture (AID 720681); note: potency is the fitted concentration of half-maximal effect
In short: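 Test compounds were pinned into cell-free culture medium (DMEM with 10% FBS) and fluorescence was read directly at Ex/Em 405/460 nm. Signals were expressed as fluorescence equivalents of triamterene, with DMSO vehicle as control.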

[3] = qHTS assay to test for compound auto fluorescence at 535 nm (green) in HEK293 cell free culture (AID 720682)
In short: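 Green-channel intensity (Ex/Em 485/535 nm) was recorded from compound-treated wells containing only DMEM with 10% FBS. Fluorescein provided the equivalency standard.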

[4] = qHTS assay to test for compound auto fluorescence at 590 nm (red) in HEK293 cell free culture (AID 720683)
In short: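 Tox21 10K library compounds were pinned into cell-free DMEM with 10% FBS and fluorescence was read at excitation 540 nm. Activity is expressed as Rose Bengal sodium equivalency.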

[5] = qHTS assay to test for compound auto fluorescence at 590 nm (red) in HepG2 cell free culture (AID 720684)
In short: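 Readout: intrinsic compound fluorescence at 590 nm emission after 540 nm excitation, scaled to Rose Bengal sodium. Matrix was cell-free MEM with 10% FBS; DMSO vehicle wells served as control.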

[6] = qHTS assay to test for compound auto fluorescence at 460 nm (blue) in HepG2 cell free culture (AID 720685); note: potency is the fitted concentration of half-maximal effect
In short: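 Cell-free plates of MEM plus 10% FBS received 23 nL compound or DMSO vehicle; blue-channel (405/460 nm) intensity scored against triamterene as reference fluorophore.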

[7] = qHTS assay to test for compound auto fluorescence at 535 nm (green) in HepG2 cell free culture (AID 720686)
[8] = qHTS assay to test for compound auto fluorescence at 460 nm (blue) in HepG2 cells (AID 720687); note: potency is the fitted concentration of half-maximal effect
In short: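 Cells (2,000/well in MEM with 10% FBS) attached overnight at 37 C, then were exposed to compound or DMSO for 1 hr at 37 C, 5% CO2. Fluorescence read at Ex/Em 405/460 nm, expressed as triamterene-equivalent signal.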

[9] = qHTS assay for identifying genotoxic compounds that show differential cytotoxicity against isogenic chicken DT40 cell lines with known DNA damage response pathways - wild type cell line (AID 743012); note: nearly all actives have a fitted effect of over 60% in size; note: potency is the fitted concentration of half-maximal effect
In short: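 300 wt DT40 cells/well; cpd (DMSO) pintool-transferred after ~0.5 h at 37 C/5% CO2; 40 h incubation; CellTiter-Glo added, 30 min RT; luminescence read.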

[10] = qHTS assay for identifying genotoxic compounds that show differential cytotoxicity against isogenic chicken DT40 cell lines with known DNA damage response pathways - Rev3 mutant cell line (AID 743014); note: nearly all actives have a fitted effect of over 55% in size; note: potency is the fitted concentration of half-maximal effect
[11] = qHTS assay for identifying genotoxic compounds that show differential cytotoxicity against isogenic chicken DT40 cell lines with known DNA damage response pathways - Rad54/Ku70 mutant cell line (AID 743015); note: nearly all actives have a fitted effect of over 60% in size; note: potency is the fitted concentration of half-maximal effect
[12] = qHTS assay to identify small molecule antagonists of the androgen receptor (AR) signaling pathway - cell viability counter screen (AID 743033; note: nearly all actives have a fitted effect of over 45% in size; note: potency is the fitted concentration of half-maximal effect)
[13] = qHTS assay to identify small molecule antagonists of the glucocorticoid receptor (GR) signaling pathway - cell viability counter screen (AID 720693); note: nearly all actives have a fitted effect of over 55% in size; note: potency is the fitted concentration of half-maximal effect
[14] = target: Androgen receptor (Homo sapiens) (UniProt P10275); experiment: qHTS assay to identify small molecule agonists of the androgen receptor (AR) signaling pathway using the MDA cell line (AID 743040; note: nearly all actives have a fitted effect of over 20% in size; note: potency is the fitted concentration of half-maximal effect)
In short: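 Agonist activity is measured as luciferase luminescence in human MDA-kb2 cells whose MMTV reporter responds to both AR and GR. Compounds in DMSO incubate 16 h at 37C, 0% CO2, and ONE-Glo is read after 30 min.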

[15] = qHTS assay to identify small molecule antagonists of the androgen receptor (AR) signaling pathway using the MDA cell line - cell viability counter screen (AID 743041; note: nearly all actives have a fitted effect of over 45% in size; note: potency is the fitted concentration of half-maximal effect)
In short: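 qHTS viability read-out; MDA-kb2 AR-luc; R1881-stimulated; 16 h exposure at 37C, 0% CO2; CellTiter-Fluor, 30 min; fluorescence intensity.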

[16] = target: Androgen receptor (Homo sapiens) (UniProt P10275); experiment: qHTS assay to identify small molecule antagonists of the androgen receptor (AR) signaling pathway using the MDA cell line (AID 743042; note: nearly all actives have a fitted effect of over 55% in size; note: potency is the fitted concentration of half-maximal effect)
In short: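 MDA-kb2 cells (human breast carcinoma, stably carrying an MMTV-luciferase reporter responsive to AR and GR) were plated at 3,000 cells/well and preincubated 5 hr at 37C, then given compound plus R1881 agonist for 16 h. ONE-Glo luminescence was read.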

[17] = target: Androgen receptor (Homo sapiens) (UniProt P10275); experiment: qHTS assay to identify small molecule antagonists of the androgen receptor (AR) signaling pathway (AID 743035; active = well fitted inhibition curve with a large enough effect in the signal ratio in the repeat runs, not every such curve was filed as active; the % refers to the signal ratio; note: potency is the fitted concentration of half-maximal effect)
In short: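 In this cell-based reporter screen, compounds were tested in concentration series against R1881-activated HEK293 cells expressing beta-lactamase under UAS control; after 16 h at 37C, FRET substrate was added and fluorescence read 2 h later.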

[18] = target: Androgen receptor (Homo sapiens) (UniProt P10275); experiment: qHTS assay to identify small molecule agonists of the androgen receptor (AR) signaling pathway (AID 743036; active = well fitted activation curve with a large enough effect in the signal ratio in the repeat runs, with a control signal flat, not every such curve was filed as active; the % refers to the signal ratio)
In short: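 Cell-based FRET reporter assay: HEK293 line with a UAS-beta-lactamase construct, compounds added in DMSO, 16 h exposure at 37C, then 2 h substrate step at room temperature and fluorescence intensity read.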
Tags give direction and shape of the fitted curve or compound fluorescence and quenching.

Androgen receptor (Homo sapiens), sequence (P10275 whole entry, looked up): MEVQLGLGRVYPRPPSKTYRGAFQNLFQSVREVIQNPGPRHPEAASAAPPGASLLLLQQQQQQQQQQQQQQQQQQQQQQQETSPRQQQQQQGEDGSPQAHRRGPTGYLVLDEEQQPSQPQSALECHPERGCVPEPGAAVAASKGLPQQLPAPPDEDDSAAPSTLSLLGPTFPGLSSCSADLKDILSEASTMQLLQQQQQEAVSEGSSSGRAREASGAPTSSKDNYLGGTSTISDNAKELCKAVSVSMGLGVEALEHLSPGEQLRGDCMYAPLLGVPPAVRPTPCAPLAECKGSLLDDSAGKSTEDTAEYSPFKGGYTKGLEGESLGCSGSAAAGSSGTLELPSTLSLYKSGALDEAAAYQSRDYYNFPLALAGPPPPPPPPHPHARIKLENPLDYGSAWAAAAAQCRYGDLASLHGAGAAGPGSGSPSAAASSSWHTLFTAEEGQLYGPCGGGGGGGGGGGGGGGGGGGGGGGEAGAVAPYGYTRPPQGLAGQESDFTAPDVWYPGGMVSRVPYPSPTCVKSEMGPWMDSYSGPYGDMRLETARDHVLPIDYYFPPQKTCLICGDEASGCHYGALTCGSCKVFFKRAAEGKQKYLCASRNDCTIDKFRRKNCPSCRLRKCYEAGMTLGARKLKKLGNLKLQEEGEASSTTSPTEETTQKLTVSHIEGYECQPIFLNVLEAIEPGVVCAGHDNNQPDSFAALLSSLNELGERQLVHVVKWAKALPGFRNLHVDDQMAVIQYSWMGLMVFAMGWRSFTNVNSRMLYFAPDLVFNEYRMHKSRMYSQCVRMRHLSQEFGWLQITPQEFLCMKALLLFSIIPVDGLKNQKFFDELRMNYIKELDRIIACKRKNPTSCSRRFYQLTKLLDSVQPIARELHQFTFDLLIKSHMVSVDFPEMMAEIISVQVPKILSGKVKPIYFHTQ

## CCCCc1oc2ccc(NS(C)(=O)=O)cc2c1C(=O)c1ccc(OCCCN(CCCC)CCCC)cc1
[1]
  outcome: inactive
[2]
  Potency: inactive
[3]
  outcome: inactive
[4]
  Potency: inactive
[5]
  Potency: inactive
[6]
  Potency: inactive
[7]
  Potency: inactive
[8]
  Potency: inactive
[9]
  Potency: 9.44 µM (active)
[10]
  Potency: 13.3 µM (active)
[11]
  Potency: 18.8 µM (active)
[12]
  Potency: 21.3 µM (active)

## CC(C)C(C)(C)C(C)(C)C(C)(C)S
[1]
  outcome: inactive
[2]
  Potency: inactive
[3]
  outcome: inactive
[4]
  Potency: inactive
[5]
  Potency: inactive
[6]
  Potency: inactive
[7]
  Potency: inactive
[8]
  Potency: inactive
[13]
  Potency: inactive
[9]
  Potency: inactive
[14]
  Potency: inactive
[15]
  Potency: inactive

## C[n+]1cc2c3c(ccc2c2ccc4cc5c(cc4c21)OCO5)OCO3
[1]
  outcome: inactive
[2]
  Potency: inactive
[3]
  outcome: inactive
[4]
  Potency: inactive
[5]
  Potency: inactive
[6]
  Potency: inactive
[7]
  Potency: inactive
[8]
  Potency: inactive
[13]
  Potency: 6.74 µM (active)
[9]
  Potency: 1.5 µM (active)
[10]
  Potency: 2.11 µM (active)
[11]
  Potency: 1.5 µM (active)
[14]
  Potency: inactive
[15]
  Potency: 26.6 µM (active)
[16]
  Potency: 18.8 µM (active)

## CCN(Cc1cccnc1)C(=O)c1cccc(Cl)c1[C@]1(C)C(=O)N(Cc2ccc(OC)cc2OC)c2ccc(Cl)cc21
[1]
  outcome: inactive
[2]
  Potency: inactive
[3]
  outcome: inactive
[4]
  Potency: inactive
[5]
  Potency: inactive
[6]
  Potency: inactive
[7]
  Potency: inactive
[8]
  Potency: inactive
[13]
  Potency: inactive
[9]
  Potency: 5.09 µM (active)
[10]
  Potency: 7.19 µM (active)
[11]
  Potency: 5.09 µM (active)
[14]
  Potency: inactive

## Oc1c(Cl)cc(Cl)c2cccnc12
[1]
  outcome: inactive
[2]
  Potency: inactive
[3]
  outcome: inactive
[4]
  Potency: inactive
[5]
  Potency: inactive
[6]
  Potency: inactive
[7]
  Potency: inactive
[8]
  Potency: inactive
[9]
  Potency: 3.76 µM (active)
[11]
  Potency: 4.22 µM (active)
[12]
  Potency: inactive
[15]
  Potency: 11.1 µM (active)

## CSc1ccc(/C=C2/C(C)=C(CC(=O)O)c3cc(F)ccc32)cc1
[1]
  outcome: inactive
[2]
  Potency: inactive
[3]
  outcome: inactive
[4]
  Potency: inactive
[5]
  Potency: inactive
[6]
  Potency: inactive
[7]
  Potency: inactive
[8]
  Potency: inactive
[9]
  Potency: inactive
[10]
  Potency: inactive
[11]
  Potency: inactive
[17]
  Potency: inactive
[14]
  Potency: inactive
[15]
  Potency: inactive
[16]
  Potency: inactive

## C[C@@H]1C[C@H]2[C@@H]3CCC4=CC(=O)C=C[C@]4(C)[C@@]3(Cl)[C@@H](O)C[C@]2(C)[C@@]1(OC(=O)c1ccco1)C(=O)CCl
[1]
  fluorescence, % of fluorescein: -0.0241% [at 18.6 µM]
[2]
  fluorescence, % of fluorescent control: 0.0036% [at 18.6 µM]
[3]
  activity change: -0.0517% [at 18.6 µM]
[4]
  fluorescence, % of fluorescent control: 0.0049% [at 18.6 µM]
[5]
  fluorescence, % of Rose Bengal: -0.333% [at 18.6 µM]
[6]
  fluorescence, % of fluorescent control: -0.0123% [at 18.6 µM]
[7]
  fluorescence, % of fluorescein control: -0.0158% [at 18.6 µM]
[8]
  fluorescence, % of fluorescent control: -0.0042% [at 18.6 µM]
[13]
  Potency: inactive
[9]
  Potency: 12.7 µM (active)
[12]
  Potency: inactive
[14]
  Potency: 0.0009 µM (active)
[15]
  Potency: inactive

## OCCN(CCO)c1nc(N2CCCCC2)c2nc(N(CCO)CCO)nc(N3CCCCC3)c2n1
[1]
  outcome: inactive
[2]
  Potency: 12.6 µM (active)
[3]
  outcome: inactive
[4]
  Potency: inactive
[5]
  Potency: inactive
[6]
  Potency: 12.6 µM [fluorescent] (active)
[7]
  Potency: inactive
[8]
  Potency: 12.6 µM [fluorescent] (active)
[13]
  Potency: inactive
[9]
  Potency: 11.9 µM (active)
[11]
  Potency: 10.6 µM (active)
[12]
  Potency: inactive
[14]
  Potency: inactive

## Oc1ccc2c(c1)-c1ccccc1C2
[1]
  outcome: inactive
[2]
  Potency: inactive
[3]
  outcome: inactive
[4]
  Potency: inactive
[5]
  Potency: inactive
[6]
  Potency: inactive
[7]
  Potency: inactive
[8]
  Potency: inactive
[13]
  Potency: inactive
[10]
  Potency: 54.5 µM (active)
[18]
  Potency: inactive
[14]
  Potency: inactive
[15]
  Potency: inactive
[16]
  Potency: inactive

## CCCCCCCCCOC(=O)c1ccc(O)cc1
[1]
  outcome: inactive
[2]
  Potency: inactive
[3]
  outcome: inactive
[4]
  Potency: inactive
[5]
  Potency: inactive
[6]
  Potency: inactive
[7]
  Potency: inactive
[8]
  Potency: inactive
[10]
  Potency: 19.1 µM (active)
[11]
  Potency: 19.1 µM (active)
[17]
  Potency: 24.2 µM (active)
[14]
  Potency: inactive

## CCOC(=O)c1nc(C(Cl)(Cl)Cl)n(-c2ccc(Cl)cc2Cl)n1
[1]
  outcome: inactive
[2]
  Potency: inactive
[3]
  outcome: inactive
[4]
  Potency: inactive
[5]
  Potency: inactive
[6]
  Potency: inactive
[7]
  Potency: inactive
[8]
  Potency: inactive
[9]
  Potency: 48.6 µM (active)
[10]
  Potency: 34.4 µM (active)
[11]
  Potency: 30.6 µM (active)
[12]
  Potency: 49 µM (active)
[14]
  Potency: inactive
[15]
  Potency: inactive
[16]
  Potency: 68.6 µM (active)

## CCCCCCCCCCCCCCCCCC[N+](C)(C)Cc1ccccc1
[1]
  outcome: inactive
[2]
  Potency: inactive
[3]
  outcome: inactive
[4]
  Potency: inactive
[5]
  Potency: inactive
[6]
  Potency: inactive
[7]
  Potency: inactive
[8]
  Potency: inactive
[13]
  Potency: 19.7 µM (active)
[9]
  Potency: 0.978 µM (active)
[11]
  Potency: 0.871 µM (active)
[12]
  Potency: 19.7 µM (active)
[14]
  Potency: inactive
[15]
  Potency: 17.4 µM (active)

## Cc1cc(=O)oc2cc(N(C)C)ccc12
[1]
  outcome: inactive
[2]
  Potency: 39.8 µM (active)
[3]
  outcome: inactive
[4]
  Potency: inactive
[5]
  Potency: inactive
[6]
  Potency: 44.7 µM [fluorescent] (active)
[7]
  Potency: inactive
[8]
  Potency: 44.7 µM [fluorescent] (active)
[13]
  Potency: inactive
[10]
  Potency: 54.5 µM (active)
[12]
  Potency: inactive

## O=c1[nH]sc2ccccc12
[1]
  outcome: inactive
[2]
  Potency: inactive
[3]
  outcome: inactive
[4]
  Potency: inactive
[5]
  Potency: inactive
[6]
  Potency: inactive
[7]
  Potency: inactive
[8]
  Potency: inactive
[9]
  Potency: 0.433 µM (active)
[11]
  Potency: 0.686 µM (active)
[12]
  Potency: 24.5 µM (active)

## O=C1C=CC(=O)N1
[1]
  outcome: inactive
[2]
  Potency: inactive
[3]
  outcome: inactive
[4]
  Potency: inactive
[5]
  Potency: inactive
[6]
  Potency: inactive
[7]
  Potency: inactive
[8]
  Potency: inactive
[13]
  Potency: 31.7 µM (active)
[9]
  Potency: 6.28 µM (active)
[11]
  Potency: 5.59 µM (active)
[12]
  Potency: 22.5 µM (active)
[14]
  Potency: inactive
[15]
  Potency: 55.9 µM (active)
[16]
  Potency: 31.4 µM (active)
